Hit rate of the full screen: of about 350,000 compounds, about 9,900 (2.8%) were called active. Not shown: some 15% with an inconclusive outcome. Calls follow the shape of the dose curve; as a rule, active = well fitted activation curve with a large enough effect; inconclusive = small, poorly fitted or top-dose-only effect; inactive = no such curve, though single readings can be large or run the other way. The list comes from a sample in which actives are over-represented; it also holds similar structures and randomly drawn compounds. A call without a number means that no potency is given here.
test: A quantitative high throughput screen for small molecules that induce DNA re-replication in MCF 10a normal breast cells.; also: nearly all actives have a fitted effect of over 50% in size; conditions: MCF 10A DNA re-replication, Hoechst nuclear intensity, 48 h; series mostly up to 46.1 µM
Potency is read from the fitted curve at half-maximal effect.

SMILES | Potency
O=C(c1cc2cc(Br)cc(Br)c2oc1=O)N1CCOCC1 | inactive
Cc1ccc(S(=O)(=O)n2oc(=O)c(C3CCCCC3)c2N)cc1 | inactive
CC(C)c1ccc(S(=O)(=O)N2CCN(C(C)C(=O)NC3CCCC3)CC2)cc1 (centres undefined) | inactive
CC(=NNC(=O)c1ccc2nc[nH]c2c1)c1ccc(Br)cc1 | inactive
O=S(=O)(O)c1cc2onnc2c2ccccc12 | inactive
CCN(C[C@H]1N[C@@](Cc2ccccc2)(C(=O)OC)[C@H]2C(=O)N(Cc3ccccc3)C(=O)[C@@H]12)C(=O)c1ccc(C)cc1 | inactive
O=C(CNC(=O)c1n[nH]c2ccccc12)Nc1cc(Cl)ccc1Cl | inactive
COc1ccccc1NC(=O)N(O)C1(C#N)CCCCC1 | inactive
O=C(COc1ccccc1)NCCc1nc2ccccc2[nH]1 | inactive
Cn1cc(/C=C/c2nc3ccccc3c(=O)n2-c2cccc([N+](=O)[O-])c2)c2ccccc21 | inactive
CCOC(=O)c1c(NC(=O)c2ccc(S(=O)(=O)N(C)CC3CCCO3)cc2)sc2c1CC(C)(C)NC2(C)C (centres undefined) | inactive
N#CCC(=O)N/N=C/c1cn(Cc2ccc3ccccc3c2)c2ccccc12 | 10.3 µM (active)
COc1ccccc1C(=O)OCC(=O)Nc1cccc(S(=O)(=O)NC2=NCCCCC2)c1 | 18.4 µM (active)
Cn1c(SCC(=O)Nc2ccc(N3CCOCC3)cc2)nnc1C(F)(F)F | inactive
CCCOc1ccc(C(=O)C(CCC(CNCC)C(=O)c2ccc(OCCC)cc2)CNCC)cc1 (centres undefined) | 25.9 µM (active)
O=C(O)c1ccc(Cn2c(=S)[nH]c3cc(Cl)ccc3c2=O)cc1 | inactive
Cc1nnnn1/C(=C\c1ccccc1)C(=O)OCC(=O)N1CC2(C)CC1CC(C)(C)C2 (centres undefined) | 16.4 µM (active)
O=C(Nc1cccc(-c2nc3ccccc3[nH]2)c1)c1ccc(C(=O)Nc2cccc(-c3nc4ccccc4[nH]3)c2)cc1 | inactive
Cc1cccc(CC2(O)C(=O)Nc3ccccc32)n1 (centres undefined) | inactive
CC(=O)C[C@H](O)CC(=O)[C@@H]1OC(=O)[C@@H](C)C/C=C\Cc2ccccc21 | inactive
COc1ccc(Br)cc1C(=O)NC(=S)Nc1cc(-c2nc3ccccc3[nH]2)ccc1C | inactive
Cc1noc(C)c1COc1ccc(C(=O)NCCOc2ccccc2)cc1 | inactive
CC(=O)Nc1ccc(C(=O)Nc2cc(S(=O)(=O)N3CCOCC3)ccc2N2CCOCC2)cc1 | inactive
COc1ccc(N(Cc2cc3cc(OC)ccc3[nH]c2=O)S(C)(=O)=O)cc1 | inactive
COc1ccc(NC(=O)C(=O)NCC(=O)Nc2cccc(C(F)(F)F)c2)cc1 | inactive

SMILES | Potency
CCC(=O)Nc1sc(C(=O)N2CCCCC2)c(C)c1C#N | inactive
COc1ccccc1C1=CC(=O)CCC1 | inactive
COc1cccc(C2=CC(=O)C[C@H](c3ccc(OC)c(OC)c3)C2)c1 | inactive
COc1ccc(S(=O)(=O)N(C)C[C@H]2Oc3ccc(NS(=O)(=O)c4cccs4)cc3CC(=O)N([C@H](C)CO)C[C@H]2C)cc1 | inactive
Cn1c(=O)c2c(ncn2CCc2ccccc2)n(C)c1=O | inactive
COc1ccc(CNc2ncnc3ccccc23)cc1 | inactive
O=C(Nc1nnc(SCc2ccc(Cl)cc2Cl)s1)C1COc2ccccc2O1 (centres undefined) | 18.4 µM (active)
Fc1ccccc1-c1cc2cc3c(cc2cn1)OCO3 | inactive
O=C(COC(=O)c1ccncc1)Nc1ccc2c(c1)OCO2 | inactive
COc1ccc(-c2csc(NC3OC(=O)c4ccccc43)n2)cc1 (centres undefined) | 11.6 µM (active)
CC(=O)NC1=NN(C(C)=O)C(C)(c2ccc(C)cc2)S1 (centres undefined) | inactive
COc1ccc(Nc2nnc(C)c3ccccc23)cc1 | inactive
Cc1ccc(S(=O)(=O)N(C)C2(C)CCS(=O)(=O)C2)cc1 (centres undefined) | inactive
COc1ccc(N2C(=O)CNC2=S)cc1 | inactive
O=C(Nc1ccc(C(F)(F)F)cc1)c1cccc(-n2cnnn2)c1 | inactive
Cn1c(=O)[nH]c2c(c(C(=O)O)nn2C)c1=O | inactive
Cc1ccc(NC(=O)CN(C)C(=O)c2cccc(S(=O)(=O)N3CCCC3)c2)cc1 | inactive
Nc1ncnc2c1ncn2[C@@H]1O[C@H](CNCc2cccn2-c2nccs2)[C@@H](O)[C@H]1O | inactive
O=C(COC(=O)c1cccnc1Cl)NC12CC3CC(CC(C3)C1)C2 | inactive
COc1ccc2oc(C(=O)NCc3ccco3)c(C)c2c1 | inactive
O=C(NCc1cccnc1)c1cccnc1Sc1ccc(Cl)cc1 | inactive
CC(C)(C)OC(=O)NCCCCCNC(=O)c1[nH]cnc1C(=O)Nc1nccs1 | inactive
COc1cc(OC)cc(-c2c(C#Cc3ccsc3)c3cc(-c4ccc(SC)cc4)ccc3n2C)c1 | inactive
Cc1ccc(S(=O)(=O)N2CCN(C(=O)COC(=O)CNC(=O)c3ccc(C(C)(C)C)cc3)CC2)c(C)c1 | inactive
CCOc1cccc(-n2nnnc2-c2ccc(OC)cc2)c1 | 6.51 µM (active)

SMILES | Potency
CCOc1ccc2nc(N3CCCN(C(=O)Nc4ccccc4C)CC3)c(C#N)cc2c1 | 16.4 µM (active)
CC(=O)NC1=NN(C(C)=O)C(C)(CCS(=O)(=O)c2ccc(Cl)c(Cl)c2)S1 (centres undefined) | inactive
c1ccc(CSc2ncnc3c2sc2nc(N4CCOCC4)c4c(c23)CCCC4)cc1 | inactive
Cc1sc(NC(=O)C2=COCCO2)c(C#N)c1C | inactive
Cc1csc(NC(=S)Nc2cccc(Cl)c2)n1 | 20.6 µM (active)
Cc1cc(OCCCC(=O)Nc2cc(S(=O)(=O)N3CCOCC3)ccc2N2CCOCC2)ccc1Cl | inactive
COc1cc(SC)ccc1C(=O)NNC(=O)C1COc2ccccc2O1 (centres undefined) | inactive
Cn1nccc1CNC(=O)c1ccnn1C | inactive
C/C(=N\NC(=S)Nc1ccc(C)cc1)c1cc2ccccc2o1 | 13 µM (active)
NNc1nc2c(Cl)cccc2s1 | 16.4 µM (active)
C[C@]12CC[C@H](O)CC1=CCC1C2CC[C@@]2(C)C1CC[C@@H]2NC(=O)CCC(=O)O (some centres undefined) | inactive
CC[C@]12c3[nH]c4cc(CCC(=O)N(C)C)ccc4c3CCN1C(=O)[C@@H](CC(=O)NCCCN(C)C)C[C@@H]2C(=O)N1CCN(C(=O)c2ccco2)CC1 | inactive
O=C(O)/C=C/C(=O)Nc1ccc(F)cc1F | inactive
COc1ccccc1S(=O)(=O)NCc1ccc(C(=O)N(C)Cc2ccc(F)cc2)cc1 | inactive
CCOc1ccc(S(=O)(=O)NCC2CCCO2)cc1 (centres undefined) | inactive
O=C1C=C(c2cccc(Br)c2)C[C@@H](c2ccc(F)cc2)C1 | inactive
COc1cccc(NC(=O)COC(=O)c2ccc3ccccc3n2)c1 | inactive
Cc1cccc(-c2oc3ccc(-c4ccc5c(c4)OCO5)cc3c2C#Cc2cncn2C)c1 | inactive
Cc1cccc(C(=O)NCC(=O)OCC(=O)N2CC3(C)CC2CC(C)(C)C3)c1 (centres undefined) | inactive
COc1ccc(Nc2cc(C)nc(-n3nc(C)cc3C)n2)cc1 | 2.06 µM (active)
COc1ccccc1-c1sc2ccccc2c1C#CC1(O)CCCCC1 | 18.4 µM (active)
CCOC(=O)C1CCCN(C(=O)CSc2nnc3nc(C)cc(C)n23)C1 (centres undefined) | inactive
CCOc1ccc(N2C(=O)CSC2=NC#N)cc1 | inactive
CN(C(=O)c1cccc(NC(=O)C2CCN(C(=O)OC(C)(C)C)CC2)c1)C1CCC1 | inactive
Cc1c(C)n(Cc2ccc(Cl)cc2)c2ccc(C(=O)NCCCN3CCOCC3)cc12 | 23.1 µM (active)

SMILES | Potency
CCOC(=O)[C@@H]1[C@H]2COc3ccc(Br)cc3[C@H]2N2C(=O)N(c3ccc(C)cc3)C(=O)[C@@]12C | inactive
Cn1cc(CCC(=O)NCc2ccc3c(c2)OCO3)c2ccccc21 | inactive
COCCCn1c(-c2cccs2)nc2nc3ccccc3nc21 | 18.4 µM (active)
COc1ccc(CNC(=O)c2cc3c(=O)n4ccccc4nc3n(CC3CCCO3)c2=N)cc1 (centres undefined) | 9.2 µM (active)
COc1cc(/C=N/NC(=O)Nc2ccccc2)ccc1OCCOc1ccccc1C | 1.16 µM (active)
Cc1ccc(CNC(=O)CC(NC(=O)c2ccccc2)c2ccccc2)cc1 (centres undefined) | inactive
CN(CC(=O)NCCc1ccc(S(N)(=O)=O)cc1)CC(=O)Nc1ccc(Cl)cc1 | inactive
O=C(Nc1ccc(F)cc1)C1CCN(C(=O)c2ccc([N+](=O)[O-])cc2)CC1 | inactive
C/C(=C\C(=O)c1cccnc1)Nc1ccc(C)c(C)c1 | inactive
CN(Cc1cccs1)C(=O)CN1C(=O)c2ccccc2S1(=O)=O | inactive
CCCCNc1nc2c(c(=O)n(C)c(=O)n2C)n1Cc1cccc(OC)c1 | inactive
CN(C(=O)Cn1nnc(-c2ccc(F)cc2)n1)C1CCS(=O)(=O)C1 (centres undefined) | inactive
COC(=O)[C@@]1(C)[C@H]2C(=O)N(Cc3ccccc3)C(=O)[C@H]2[C@H]2CN=C(SCC3CC3)N21 | inactive
O=C(CSc1ncn[nH]1)Nc1ccc(Br)cc1Br | inactive
O=C(Nc1cccc(S(=O)(=O)N2CCCCC2)c1)c1ccc2c(c1)OCO2 | inactive
Cc1ccc2c(N)c(C(=O)c3ccccc3)sc2n1 | inactive
Cc1ccn2c(=O)c(NC(=O)c3cccc4ccccc34)c(C)nc2c1 | inactive
CC(=O)n1cc([C@H]2C=C(C(=O)N3CCOCC3)O[C@@H](OCc3ccc(CO)cc3)C2)c2ccccc21 | inactive
CC(C)(C)[C@H]1C=C(C(=O)NCc2ccccc2)O[C@@H](OCc2ccc(CO)cc2)C1 | inactive
CC(=O)c1c(C)[nH]c(C(=O)OCC(=O)Nc2c(C)cccc2C)c1C | inactive
O=C1OC(Oc2ccc(Br)cc2)(c2ccccc2)c2ccccc21 (centres undefined) | 11.6 µM (active)
O=C(NCCN1CCOCC1)c1ccc(/C=C2\Sc3ccccc3N(Cc3ccc(F)cc3)C2=O)cc1 | 18.4 µM (active)
O=C(Cn1cc(C(F)(F)F)ccc1=O)Nc1ccc2c(c1)OCCO2 | inactive
Cc1cccc(OCc2nnc(SCn3nnc4ccccc4c3=O)o2)c1 | inactive

— PubChem BioAssay AID624296 (National Center for Advancing Translational Sciences (NCATS), 2012)
